Screens (PubChem BioAssay)
The list is not random: actives were taken first. Their share in the collection is about 7.3%.
Vaccinia mCherry – qHTS for Stage-Specific Inhibitors of Vaccinia Orthopoxvirus: mCherry Reporter Primary qHTS | 0.63% of 310,000 active | Vaccinia virus mCherry reporter infection, fluorescence | Potency, µM (doses to about 36.5 µM), inactives show at the top dose activity change, negative = inhibition, hits mostly inhibitors; calls by dose curve; tested in A549 cells; note: potency is the fitted concentration of half-maximal effect; nearly all actives have a fitted effect of over 35% in size
HCMV inh – qHTS Assay for inhibitors of the human cytomegalovirus (HCMV); activity change, negative = inhibition, % at 57.5 µM; 4.5% of 410,000 active; HFF cells, HCMV-luciferase reporter, 72 h; hits give low values; in the data active = activity change below about -60%; inconclusive = no clear call, values can overlap the other calls; inactive = above about -39%
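Steps: HFFs plated, 16 h 37C; compounds added; HCMV-luciferase added to MOI 1 PFU/cell; 72 h 37C; OneGlo reagent, 5 min room temperature; luminescence read, normalized to controls.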
FMDV inh – High Throughput Screening for Foot and Mouth Disease Virus Antivirals; FMDV antiviral cell-based qHTS; Potency, µM (highest dose often 57.9 µM), without a hit: at the top dose activity change, negative = inhibition, usual class: inhibitors; 1.2% of 410,000 active; AID 1159524, 2015; calls by dose curve; tested in HEK293T cells; note: read-out not given here; potency is the fitted concentration of half-maximal effect; nearly all actives have a fitted effect of over 45% in size
VACV Venus inh – qHTS for Stage-Specific Inhibitors of Vaccinia Orthopoxvirus: Venus Reporter Primary qHTS; Vaccinia virus Venus reporter expression, fluorescence; Potency, µM (doses to about 36.5 µM), inactives show top-dose activity change, negative = inhibition, hits mostly inhibitors; 0.46% of 330,000 active; calls by dose curve; tested in A549 cells; note: potency is the fitted concentration of half-maximal effect; nearly all actives have a fitted effect of over 30% in size
HCV inhibitor – qHTS Assay for Inhibitors of Hepatitis C Virus (HCV); Huh7.5.1 HCVcc-Cre infection, luciferase reporter, 44 h; Potency, µM (titrated, usually from 41.8 µM), inactives show top-dose activity change, negative = inhibition, actives largely listed as inhibitors; 3.4% of 340,000 active; AID 651820, 2012; active = well fitted inhibition curve with a large enough effect; inconclusive = small, poorly fitted or top-dose-only effect, or another doubt; inactive = no such curve, though single readings can be large or run the other way; note: potency is the fitted concentration of half-maximal effect
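Compounds are dispensed onto cells plated 4 h earlier at 1,000 per well, with HCVcc-Cre virus (about 0.5 moi) added next. Following 44 h of culture, luminescent signal is measured for 15 sec after 15 min with substrate at room temperature.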
The depositor's hits bear a star; i = inactive; ? = inconclusive; / = not tested or not shown. % is set by controls: 0 for no effect and ±100 for the full control effect.

SMILES	Vaccinia mCherry	HCMV inh	FMDV inh	VACV Venus inh	HCV inhibitor
CSCCC(=O)NC1CCCN(CCc2ccccc2)C1 (configuration not stated)	-12%	-19	-4%	-6%	15%
CCC1CCCCN1c1nc(-c2ccncc2)nc2ccccc12 (configuration not stated)	/	?	?	/	11µM*
COc1ccc(-c2nc(C)c(CCNC(=O)c3cccc(C)c3)s2)cc1OC	1%	54	32%	5%	/
CCOc1ncccc1C(=O)NCc1ccc(C)cc1	-9%	-32	1%	-15%	10%
Cc1nn(-c2ccccn2)c2c1C(=O)C(Br)CC2 (configuration not stated)	-24%	/	32µM*	-14%	-5%
Cc1cc(C(=O)OCC(=O)Nc2nc(-c3ccccc3)cs2)c(C)o1	/	-101*	-18%	?	?
COC(=O)[C@@]12C[C@@H](CC(=O)NCc3cccc4ccccc34)C(=O)N(Cc3ccco3)C1=CCC(C)(C)C2	?	30	-23%	?	/
CN(C)S(=O)(=O)c1cccc(NC(=O)CCNC(=O)Nc2ccccc2)c1	/	-6	2%	/	-3%
COc1ccc(-c2cc(C(=O)NCc3ccc(F)cc3)c3c(-c4ccc(F)cc4)[nH]nc3n2)cc1OC	?	-101*	-24%	?	/
Oc1[nH]c2ccccc2c1N=Nc1ccccc1Cl	i	44	46%	-1%	-7%
O=C(Nc1nc(-c2ccc(S(=O)(=O)N3CCCC3)cc2)cs1)c1cccs1	/	-87*	?	?	?
COc1ccc2cc3c(N)nn(C(=O)c4ccc(F)cc4Cl)c3nc2c1	-28%	-70*	-14%	-20%	/
CC(C)Cn1c(N)c(C(=O)COC(=O)/C=C/c2cccs2)c(=O)n(C)c1=O	i	-73*	18µM*	-14%	4µM*
COc1ccc(C(=O)NCC2(c3ccc(OC)c(OC)c3)CCCC2)c(OC)c1	/	41	?	/	14µM*
COc1ccc(CN(C)C(=O)CNC(=O)Cc2cccc3ccccc23)c(OC)c1OC	-14%	/	-10%	-17%	?
Cc1cccc(-c2ncc(CN3CCN(C4CCCC4)C(CCO)C3)cn2)c1 (configuration not stated)	-8%	-9	-11%	-17%	-52%
Cc1ccccc1C(=O)N1CCc2cc(-c3csc(NC(=O)CN4CCCC4)n3)ccc21	i	-79*	-22%	-13%	?
Cc1ccc2sc3ccc(NC(=O)c4ccccc4Cl)cc3c(=O)c2c1	/	-89*	15%	/	8.9µM*
Cc1ccc(C)c(C(=O)C(C)Sc2nc3nn(-c4ccccc4)c(=O)c-3c3n2CCCCC3)c1 (configuration not stated)	/	?	-22%	/	-9%
O=C(Nc1cccc(S(=O)(=O)NC2=NCCC2)c1)c1ccc(F)cc1	/	?	-16%	/	-3%
CCOc1cc(/C=N/NC(=O)c2ccccc2OCc2ccc(F)cc2)ccc1O	/	-82*	?	/	?
Cc1[nH][nH]c(=O)c1C(c1ccc(-c2ccc(C(=O)O)cc2)o1)c1c(C)[nH][nH]c1=O	i	-62*	8%	0%	9%
COc1c(C)cc(C(=O)C2CCCN(Cc3c(C)n(C)n(-c4ccccc4)c3=O)C2)cc1C (configuration not stated)	-10%	-71*	4%	-3%	1%
CCOC(=O)C1=C(CSc2nc3ccccc3s2)NC(=O)NC1c1ccc(OC)cc1 (configuration not stated)	?	-60*	/	?	?
CCOC(=O)N1CCN(C(=O)C(=O)c2cn(CC(=O)N3CCCCCC3)c3ccccc23)CC1	-10%	-36	?	-17%	5%
SMILES	Vaccinia mCherry	HCMV inh	FMDV inh	VACV Venus inh	HCV inhibitor
CC(=O)NC(c1ccc(C(C)C)cc1)c1ccc2cccnc2c1O (configuration not stated)	?	-99*	-24%	?	8.9µM*
Cc1cc(C)c(OCC(=O)Nc2nc(-c3ccccn3)cs2)c(C)c1	?	5	-2%	?	4µM*
CCOc1cc(/C=N/NC(=O)Cc2ccc(C(F)(F)F)cc2[N+](=O)[O-])ccc1O	i	-61*	-11%	-10%	-26%
CC(C)CCNC(=O)c1ccc2c(c1)nc1n2CCCCC1	-16%	-7	-25%	-8%	/
COC(=O)C(c1ccccc1)(c1cn(Cc2ccccc2)c2ccccc12)C(Nc1ccccc1)c1ccccc1 (configuration not stated)	/	-21	/	/	/
COC(=O)[C@@]1(Sc2ccc(C)cc2)CC(=O)N(C(=O)/C=C/c2ccccc2)[C@@H]1c1ccccc1	43%	-9	-23%	3%	/
